Inconclusive results are not listed. Unmarked numbers belong to inactive results. Calls come from the whole dose curve; as a rule, active = well fitted inhibition curve with a large enough effect; inconclusive = small, poorly fitted or top-dose-only effect; inactive = flat fitted curve, though single readings scatter.
% is set by controls: 0 for no effect and ±100 for the full control effect.

The experiment in a line: qHTS to identify inhibitors of the type 1 interferon - major histocompatibility complex class I in skeletal muscle: primary screen against the NCATS Pharmaceutical Collection (AID 1347407). The conditions noted are these: human skeletal muscle cells, IFN-b-induced MHC-I HiBiT luminescence, 24 h; series mostly up to 45.9 µM; activity change, negative = inhibition: at the top concentration. The text has this: Assay Submitter (PI): Travis B. Kinder Ph.D. & James Inglese Ph.D.
Assay Development and Screening Technology Laboratory (ADST)
National Center for Advancing Translational Sciences (NCATS), Rockville, MD
National Institute of Health (NIH), Bethesda, Maryland
Idiopathic inflammatory myopathies, collectively referred to as myositis, are a group of rare autoimmune diseases characterized by skeletal muscle inflammation, weakness, and usually accompanied by systemic pathologies of the skin, lungs, or vasculature. Current immunosuppressive therapies and glucocorticoids are often not curative and are accompanied by harsh side effects, especially in children with juvenile myositis. We initiated a drug repurposing and development program to identify more targeted, less toxic therapeutics to treat myositis. Although its cause is not known, muscle from a subset of patients have an abundance of the inflammatory type 1 interferon (IFN) and a down-stream product major histocompatibility complex class I (MHC class I), which are both thought to contribute to damage and weakness. We conducted quantitative high throughput screening on 6,576 compounds (4,679 unique) through a series of cell-based assays to identify those that inhibit the IFN-stimulated expression of MHC class I in muscle precursor cells (myoblasts). The compound identification and evaluation strategy utilized a primary screen with reporter-tagged MHC class I in genome-engineered myoblasts, ATP content counter screen for viability, HLA-ABC immunofluorescence secondary screen, and HLA-B RT-qPCR tertiary screen.
The primary screen utilized CRISPR/Cas9 genome-engineering of immortalized human myoblasts, C25cl48, where a pro-luminescent reporter HiBit was fused to the C-terminus of endogenous MHC class I allele HLA-B*08:01 (HLA-B HiBit myoblasts). HiBit is an 11 amino acid fragment of NanoLuc luminescent reporter (Promega Corporation), and when complexed to the larger LgBit fragment, the reconstituted enzyme produces light in the presence of furimazine substrate (Schwinn et al., 2018). Briefly, HLA-B HiBit myoblasts were plated into 1536-well plates, treated with 4.0 ng/ml human IFN-beta and 2,816 compounds from the NCATS Pharmaceutical Collection (NPC) that contains all drugs approved in the US, EU, and Japan (Huang et al., 2011) in an 8-point, 1:5 titration with a high final concentration of 46 uM. After 24 hrs of treatment, cells were assayed by Nano-Glo HiBiT Lytic Detection System (Promega) and luminescence measured by a ViewLux 1430 Ultra HTS (Perkin Elmer).
Huang R, Southall N, Wang Y, Yasgar A, Shinn P, Jadhav A, Nguyen D-T, Austin CP. 2011. The NCGC pharmaceutical collection: a comprehensive resource of clinically approved drugs enabling repurposing and chemical genomics. Sci Transl Med 3:80ps16. doi:10.1126/scitranslmed.3001862
Schwinn MK, Machleidt T, Zimmerman K, Eggers CT, Dixon AS, Hurst R, Hall MP, Encell LP, Binkowski BF, Wood K V. 2018. CRISPR-Mediated Tagging of Endogenous Proteins with a Luminescent Peptide. ACS Chem Biol 13:467-474. doi:10.1021/acschembio.7b00549
PROTOCOL TABLE (as described by Inglese et al., 2007)
SEQUENCE No. (e.g., 1, 2, 3, etc.); […] (e.g., Cells, Incubation, Reagent, etc.); VALUE; DESCRIPTION
1a; Cells; 5 uL; Use a Multidrop Combi (Thermo Scientific) to seed 350 cells/well into nine Greiner 1536 well white/solid bottom, high base, TC plates in 5 ul/well of iHSKM growth medium (GM) without dexamethasone into columns 1+2. Add metal lids with gas-exchange holes
1b; Cells; 5 uL; Use a Multidrop Combi (Thermo Scientific) to seed 350 cells/well into nine Greiner 1536 well white/solid bottom, high base, TC plates in 5 ul/well of iHSKM GM without dexamethasone + 4 ng/ml IFN-b into columns 3 - 48. Add metal lids with gas-exchange holes
2; Incubate; 1 hr; Incubate at 37 C, 5% CO2, 95% RH
[…]
For orientation: Quantitative high-throughput screening tests each substance at several concentrations.
Take `CC(=O)NC(=O)c1ccccc1O`: the “activity change, negative = inhibition” value is -0.0975%. For `CNCCc1ccccn1`, the “activity change, negative = inhibition” value was -20.8%. Under `CC(C)Cc1ccc(CC(=O)O)cc1` stands -10.2%. Take `CCCCCCCCCCCCSCCOCCO`: the “activity change, negative = inhibition” value was -2.19%.

For `O=C(NCCc1c[nH]c2ccccc12)c1cccnc1`, the “activity change, negative = inhibition” value was -1.75%. For `Cc1ccccc1OCC(O)CO` (stereo not given), the “activity change, negative = inhibition” value was -7.3%. For `OC[C@H]1O[C@@H](Oc2ccc(O)cc2)[C@H](O)[C@@H](O)[C@@H]1O`, the “activity change, negative = inhibition” value was -4.4%. In the case of `CC(C(=O)O)c1cccc(Oc2ccccc2)c1` (stereo not given) it was -15.3%; in that of `O=C1OC2(c3ccccc31)c1cc(Br)c(O)c(Br)c1Oc1c2cc(Br)c(O)c1Br`, -15.8%; in that of `CCN1/C(=C/C=C/c2sc3ccccc3[n+]2CC)Sc2ccccc21`, 5.88% [at 19 µM]. Consider `CC1(COc2ccc(CC3SC(=O)NC3=O)cc2)CCCCC1` (stereo not given), for which the “activity change, negative = inhibition” value was -14.1%. In the case of `OCCOCCN1CCN(C2=Nc3ccccc3Sc3ccccc32)CC1` it was 7.02%.

As for `CCc1cc(Cl)c(OC)c(C(=O)NC[C@@H]2CCCN2CC)c1O`, the “activity change, negative = inhibition” value was -14.6%. Regarding `O=[N+]([O-])c1ccc(/C=N\O)o1`, the “activity change, negative = inhibition” value was 23.8%. Under `CCCCN1C[C@H](O)[C@@H](O)[C@H](O)[C@H]1CO` stands -9.31%; under `CN1CCN(c2c(F)cc3c(=O)c(C(=O)O)cn4c3c2SCC4)CC1`, -15.7%. For the compound `CN(CCCN1c2ccccc2CCc2ccccc21)CC(=O)c1ccc(Cl)cc1`, the “activity change, negative = inhibition” value is 10.4%. With `CC(CNC1CCCCC1)OC(=O)c1ccccc1` (stereo not given), the “activity change, negative = inhibition” value was -6.41%. Under `O=C(Nc1cccc(C2=NCCN2)c1)Nc1cccc(C2=NCCN2)c1` stands -2.12% [at 19 µM]; under `COc1cc(N)c(Cl)cc1C(=O)NC1CCN(Cc2ccccc2)CC1`, -3.26%. Take `CCOC(=O)c1c(N)sc2c1CCN(Cc1ccccc1)C2`: the “activity change, negative = inhibition” value is -5.84%. With `COc1ccc(C(=O)c2ccccc2)c(O)c1`, the “activity change, negative = inhibition” value was -3.97%.

With `CCCCCCCCCCCCCCCCO`, the “activity change, negative = inhibition” value was 1.29%. Under `CC(=O)OCC1=C(C(=O)O)N2C(=O)[C@@H](NC(=O)CSc3ccncc3)[C@H]2SC1` stands -5.17%; under `CCc1oc2ccccc2c1C(=O)c1cc(Br)c(O)c(Br)c1`, -24.3%.

On to `COc1ccc(C(Cl)=C(c2ccc(OC)cc2)c2ccc(OC)cc2)cc1`, for which the “activity change, negative = inhibition” value is -6.39%.

For the compound `O=S(=O)(O)c1ccc(O)cc1`, the “activity change, negative = inhibition” value was 1.52%. Regarding `CC(=O)NCCCCCC(=O)O`, the “activity change, negative = inhibition” value was 0.603%.

Regarding `CN1CCC(OC(c2ccccc2)c2ccccc2)CC1`, the “activity change, negative = inhibition” value was -9.71%.

With `Nc1ccc(C(=O)NCC(=O)O)cc1`, the “activity change, negative = inhibition” value is 3.3%. In the case of `Cc1cc(-c2ccccc2)nnc1NCCN1CCOCC1` it was -1.12%.

With `C[N+]1(C)CCC(=C(c2ccccc2)c2ccccc2)CC1`, the “activity change, negative = inhibition” value was -6.49%.

Consider `NC(=O)C1(N2CCCCC2)CCN(CCCC(=O)c2ccc(F)cc2)CC1`, for which the “activity change, negative = inhibition” value is 4.99%.

Take `COc1ccc(CN(CCN(C)C)c2ncccn2)cc1`: the “activity change, negative = inhibition” value is 3.95%.

As for `N[C@H](C(=O)O)[C@@H](O)c1ccc(O)c(O)c1`, the “activity change, negative = inhibition” value was -0.166%. As for `CCc1ccc(C(=O)C(C)CN2CCCCC2)cc1` (stereo not given), the “activity change, negative = inhibition” value was 3.01%. Take `c1ccc(CC2=NCCN2)cc1`: the “activity change, negative = inhibition” value was -8.73%. Regarding `COc1ccc(S(=O)(=O)N2c3ccc(Cl)cc3[C@@](O)(c3ccccc3Cl)[C@H]2C(=O)N2CCC[C@@H]2C(N)=O)cc1OC`, the “activity change, negative = inhibition” value was -10.7%.

Turning to `NC1CCN(c2nc3c(cc2F)c(=O)c(C(=O)O)cn3-c2ccc(F)cc2F)C1` (stereo not given), the “activity change, negative = inhibition” value is -17.9%. Consider `CN(C)CCN1C(=O)c2ccccc2N(C)c2ccccc21`, for which the “activity change, negative = inhibition” value is -12.9%.

The values above are taken from PubChem BioAssay (NCATS).
